From PubChem BioAssay
Shown are actives, neighbours in structure and some others; about 10% of the full set was active somewhere.
Luciferase inh = blocks purified firefly luciferase enzyme activity; AID 1347043; purified P. pyralis luciferase, luminescence, biochemical; Potency, µM (top dose mostly 115 µM), most hits filed as inhibitors; hit rate 2.5% among 76,000; also: nearly all actives have a fitted effect of over 65% in size
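Cell-free enzyme assay, 10nM P. pyralis luciferase, luciferin and ATP each at 10uM. Inhibition profiled over a 6-point titration, read as luminescence.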
GPT2 inh = GPT2 alanine aminotransferase inhibition; Q8TD30; Recombinant GPT2, coupled pyruvate oxidase/HRP Amplex Red fluorescence; Potency, µM (titrated, usually from 57.7 µM), without a hit: at the top dose activity change, negative = inhibition, most hits filed as inhibitors; hit rate 0.25% among 100,000; also: nearly all actives have a fitted effect of over 60% in size
Target sequence (Q8TD30 whole entry, looked up): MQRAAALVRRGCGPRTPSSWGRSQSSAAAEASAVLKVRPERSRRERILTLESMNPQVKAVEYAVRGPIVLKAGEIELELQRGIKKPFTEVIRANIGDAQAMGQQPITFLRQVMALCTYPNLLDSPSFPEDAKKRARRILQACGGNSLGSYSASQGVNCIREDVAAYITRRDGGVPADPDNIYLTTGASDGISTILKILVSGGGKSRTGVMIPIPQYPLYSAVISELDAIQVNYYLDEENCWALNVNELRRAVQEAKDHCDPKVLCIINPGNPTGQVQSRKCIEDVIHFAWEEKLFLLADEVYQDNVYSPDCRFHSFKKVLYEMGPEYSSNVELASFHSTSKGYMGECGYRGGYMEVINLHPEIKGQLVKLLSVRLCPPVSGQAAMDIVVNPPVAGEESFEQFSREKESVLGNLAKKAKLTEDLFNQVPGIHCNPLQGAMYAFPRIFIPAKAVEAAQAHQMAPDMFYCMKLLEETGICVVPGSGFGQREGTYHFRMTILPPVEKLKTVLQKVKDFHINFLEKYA
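Fluorescence of coupled pyruvate oxidase/HRP/Amplex Red system (50uM Amplex, 30 min, dark) reports pyruvate formed by GPT2. Enzyme reaction: 10ng/uL GPT2, 2mM L-alanine, 250uM a-KG, 30 min room temperature, pH 7.5; 50uM AOA control.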
HEK293 tox = cytotoxic compounds in HEK 293 cells. Potency, µM (doses to about 115 µM), for inactives: at the top dose activity change, negative = cytotoxicity, usual class: inhibitors. HEK 293 viability, ATP luminescence (CellTiter-Glo), 48-72 h. AID 1345083. hit rate 6.6% among 94,000; also: nearly all actives have a fitted effect of over 60% in size
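Cytotoxicity was scored by loss of ATP-coupled luminescence (CellTiter-Glo) in HEK 293 cells. Compound treatment ran 48 or 72 hr at 37 degree Celsius, 5% CO2, 95% humidity.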
3T3 cytotox = kills NIH 3T3 cells; hit rate 4.3% among 94,000; NIH 3T3 viability, CellTiter-Glo ATP luminescence, 48-72 h; Potency, µM (highest dose often 96.7 µM), without a hit: top-dose activity change, negative = cytotoxicity, actives largely listed as inhibitors; also: nearly all actives have a fitted effect of over 55% in size
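Luminescent ATP readout (CellTiter-Glo, 10 min RT) after 48 or 72 hr compound exposure of NIH 3T3 cells seeded at 400 cells/well in 1536-well format; quantitative HTS.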
hNpr1 antagonist = human Npr1 receptor antagonism | HEK293 hNpr1 GloSensor cGMP, ANP-stimulated luminescence | Potency, µM (series often up to 46.3 µM), inactives show at the top dose activity change, negative = inhibition, usual class: inhibitors | hit rate 1.6% among 76,000 | AID 1347048; calls by dose curve; also: nearly all actives have a fitted effect of over 60% in size
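HEK293 cells stably expressing human Npr1 and cGMP GloSensor pGS-40F, loaded 2 h with 2% GloSensor reagent, given compound 30 min at room temperature. Luminescence read before and 20 min after 0.1 nM hNppA.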
Numbers without * were called inactive; i = inactive; ? = inconclusive; . = no result shown; [ ] = dose if it differs, or a comment. Unless noted, calls follow the shape of the dose curve; as a rule, active = well fitted curve in the direction sought with a large enough effect; inconclusive = small, poorly fitted or top-dose-only effect, or another doubt; inactive = no such curve, though single readings can be large; an effect the other way counts as inactive or inconclusive. % is scaled to controls: 0 for no effect and ±100 for the full control effect; potency is read from the fitted curve at half-maximal effect.

SMILES | Luciferase inh | GPT2 inh | HEK293 tox | 3T3 cytotox | hNpr1 antagonist
COC(=O)[C@@H]1Cc2ncn(Cc3ccc(OC)cc3)c2CN1S(=O)(=O)c1ccc(F)cc1 | i | ? | -5% | 79µM* | 3%
CCCc1noc(-c2nnn3c2COC(c2ccc(OC)cc2)C3)n1 (stereo not given) | i | i | -9% | -15% | -30%
COc1ccccc1-c1[nH]nc2ncc(-c3cccnc3OC)nc12 | i | -19%[88.5 µM] | 10µM* | 10µM* | -1%[70.6 µM]
Cc1noc(-c2ccco2)c1C(=O)N(C)Cc1ccccc1 | i | i | -17% | -23% | -3%
CC(C)(C)c1ccc(-c2cc(C[C@H]3CNCC[C@H]3CC(=O)Nc3nccs3)no2)cc1 | i | -6% | ? | 8.9µM* | 2%
O=C(NCCn1ccn2nc(-c3ccc(F)cc3)cc2c1=O)c1c(F)cccc1Cl | i | i | 32µM* | ? | 2%
COc1ccc(NC(=O)c2c(-c3cnn(C)c3NCc3ccccc3)noc2C)cc1 | i | i | ? | 11µM* | -6%[70.6 µM]
Cc1ccc(S(=O)(=O)N2CCC(n3cnnc3C)CC2)cc1C | i | i | -6% | -4% | 7%
CCOC(=O)c1ccccc1NC(=O)CN1C(=O)NC(c2ccc(Cl)cc2)C2=C1COC2=O (stereo not given) | i | -4% | ? | 40µM* | -12%
CN(C)c1ccc(-c2cc3c(ccn3C)c(C(=O)NCc3cccnc3)n2)cc1 | ? | -20%[88.5 µM] | ? | ? | -3%[70.6 µM]
O=C(c1ccc2oc(-c3ccc(C(F)(F)F)cc3)nc2c1)N1CCOCC1 | i | i | ? | ? | -14%
O=C(CN1C(=O)COc2ccc(C(=O)COc3cccc(F)c3)cc21)NCc1ccc2c(c1)OCO2 | i | 4% | -16% | -5% | -18%
O=C(Nc1ccc(OC(F)(F)F)cc1)N1CCOC[C@H](Oc2ccccc2)C1 | i | -2%[88.5 µM] | 56µM* | 32µM* | ?
Cc1nc(N2CCN(C(=O)c3c(F)cccc3Cl)CC2)cc(C(F)(F)F)n1 | i | i | -21% | -23% | -2%
Cc1ccc(CNC(=O)c2ccc3c(c2)CN(Cc2cccc(F)c2)CCO3)cc1 | i | i | ? | ? | -9%
CCN(CC)C(=O)C[C@@H]1CCNC[C@@H]1Cc1cc(-c2ccccn2)on1 | i | -19%[88.5 µM] | 1%[172 µM] | -25%[174 µM] | -4%[70.6 µM]
CC1(C(=O)NCc2cccnc2)CCCc2cnc(Nc3ccccc3F)nc21 (stereo not given) | i | ? | ? | ? | 2%[70.6 µM]
Cc1cc2c(-c3ccccc3)nc(-c3c(C)noc3C)cc2[nH]1 | i | ? | ? | ? | 5%[70.6 µM]
COc1ccc(CC(=O)NC2CCN(c3nccc(Nc4ccc(OC)cc4)n3)CC2)cc1 | . | i | 40µM* | 35µM* | .
Cc1noc(C)c1S(=O)(=O)NCC1(COc2ccc(S(C)(=O)=O)cc2)C[C@@H](O)[C@@H](O)C1 (stereo not given in full) | i | -8% | i | 2% | 6%
COc1cccc(CN2C(=O)OC3(CCN(C(=O)c4ccn(C)n4)CC3)C2(C)c2cccnc2)c1 (stereo not given) | i | 4% | -21% | 35µM* | 1%
CC(C)c1ccc(CNC(=O)c2cc3n(n2)CC(c2ccc(Cl)cc2)OC3)cc1 (stereo not given) | i | -4% | 32µM* | 28µM* | -27%
Oc1ccc(-c2nc(C3CC3)nc3c2CN(Cc2ccc(C(F)(F)F)cc2)CC3)cc1 | i | i | 89µM* | ? | -2%
COc1ccc(NC(=O)c2ccc3c(c2)N(S(C)(=O)=O)CC3)cc1Cl | 1µM* | ? | ? | -23% | ?
CC(=O)Oc1c(-c2ccc(NC(=O)c3ccco3)cc2)c(-c2cccc(C)c2)nn1-c1ccc(F)cc1 | ? | 25µM* | ? | ? | -26%
SMILES | Luciferase inh | GPT2 inh | HEK293 tox | 3T3 cytotox | hNpr1 antagonist
CN(c1cc(=O)c2ccnc(NCc3ccc4c(c3)OCO4)c2o1)C1CCOCC1 | i | 1%[88.5 µM] | 89µM* | 32µM* | -2%[70.6 µM]
O=C(NCc1ccc(F)cc1)c1cc(-c2ccc[nH]2)n[nH]1 | i | 2% | -20% | -26% | ?
COc1ccc(-c2ccccc2C(=O)NC2CCCCC2)nn1 | . | . | 0%[172 µM] | -17%[138 µM] | .
COc1cccc(-c2cc(-c3ccccc3)nc3c(C)noc23)c1 | i | 4%[88.5 µM] | ? | ? | 1%[70.6 µM]
O=C1CO[C@H]2CCN(Cc3c[nH]c4ccccc34)CC[C@@H]2N1Cc1ccccc1 | i | -9%[88.5 µM] | ? | 89µM* | -4%[70.6 µM]
O=C(Nc1cnc(-c2ccc(Cl)cc2)nc1)c1ccccc1F | 0.79µM* | 3% | -9% | 2% | -23%
CC(C)CNC(=O)c1cccc2c1CCN2C(=O)c1ccc(F)cc1 | i | 1% | ? | -20% | -3%
CN1CC(=O)N(c2ccccc2)Cc2c1ncnc2N1CCC(O)CC1 | i | ? | -19% | -30% | -11%
COc1ccccc1CCC(=O)N1CCC[C@H]1c1nc(-c2ccc(OC)c(OC)c2)no1 | i | i | ? | ? | -3%
Cc1cc(-c2cc3c(cn2)CN(Cc2cccc(F)c2)CCN3)ccn1 | 16µM* | -1%[88.5 µM] | 71µM* | ? | -24%[70.6 µM]
O=C1CCC2(CCN1)CCN(C(=O)C1CCCCC1)CC2 | i | 4% | 5% | ? | 11%
CC(=O)Nc1ccccc1-c1c(C)nn2c1N(C(=O)Cc1ccccc1)CCC2 | i | -8%[88.5 µM] | 1%[172 µM] | ? | -2%[70.6 µM]
CN(Cc1ccccc1)Cc1ccc(-c2ccccc2)cc1 | i | i | ? | -21%[138 µM] | 0%[70.6 µM]
Cc1noc2c(NCCc3ccccn3)cc(-c3ccccc3)nc12 | i | -18%[88.5 µM] | ? | ? | -2%[70.6 µM]
Cc1ccccc1-c1cc(O)c2c(c1)CNCCO2 | i | i | -29% | -24% | 0%
COC(=O)[C@@H]1Cc2c([nH]c3ccccc23)[C@H]2C[C@@H](NC(C)C)C[C@@H](c3ccc(C)cc3)N21 | i | i | 35µM* | 40µM* | 0%[70.6 µM]
Cc1cc(F)ccc1OCC(=O)c1ccc2c(c1)N(C(C)C(=O)NCc1ccc(F)cc1)C(=O)CO2 (stereo not given) | i | i | 45µM* | ? | -9%
CN1CCN(c2ccc(-c3cc4c(ccn4C)c(C(=O)NCc4cnccn4)n3)cc2)CC1 | ? | 3% | 45µM* | ? | -1%
O=C(NCc1ccncc1)c1ccc(Cn2ccn3nc4c(c3c2=O)CCCC4)cc1 | i | i | ? | ? | -16%
O=S(=O)(NCc1cccnc1Oc1ccc(F)cc1F)c1cccnc1 | i | i | 4% | -9% | 2%
O=C(NCc1cccc(C(F)(F)F)c1)c1ccc2nnc(Cc3ccc(Cl)cc3)n2c1 | . | -19% | 32µM* | 22µM* | .
